Experimental data from PubChem BioAssay.
Records with an inconclusive call do not appear. Active and inactive are the calls of the source.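 The calls were made as follows, unless noted: active = normalized viability below 100% at a tested concentration; inactive = the rest.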

How the values were obtained:
[1] = growth inhibition of DIPG glioma cells, dose response, cell-based, SU-DIPG-XVII, MIPE5.0, CellTiter-Glo, qHTS (AID 1347060; cut-off not given, nearly all actives have AC50 up to about 26 µM;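 as to AC50: cells exposed to compound for 48 hours before viability readout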); conditions: SU-DIPG-XVII viability, CellTiter-Glo ATP luminescence
[2] = growth inhibition of DIPG glioma cells, dose response, cell-based, JHH-DIPG-1, MIPE4.0, CellTiter-Glo, qHTS (AID 1347062; cut-off not given, nearly all actives have AC50 up to about 27 µM;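 also: cells exposed to compound for two days before readout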); conditions: JHH-DIPG-1 viability, CellTiter-Glo ATP luminescence
[3] = viability loss in pontine glioma line – cell-based, SU-DIPG-XXV, MIPE5.0, CellTiter-Glo, qHTS, dose response (AID 1347065; cut-off not given, nearly all actives have AC50 up to about 26 µM;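 also: cells exposed to compound for 48 hours before ATP readout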); conditions: CellTiter-Glo ATP luminescence
[4] = JHH-DIPG-1 glioma cell viability, MIPE5.0 library, CellTiter-Glo luminescence, qHTS (AID 1347067; cut-off not given, nearly all actives have AC50 up to about 26 µM;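 also: cells exposed to compound for 48 hours before readout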); conditions: JHH-DIPG-1 glioma viability, CellTiter-Glo ATP luminescence
[5] = modifiers of HSF1 nuclear foci, imaging, Selleck Cancer Library (AID 1347162; in the data active = plate-normalised HSF1 focus index below about 0.46); conditions: human cells, at 10 µM; SSMD: measured here: HSF1 foci SSMD mean; cell count: measured here: cell number; plate-normalised HSF1 focus index: stronger effect = lower value
[6] = ovarian cancer cell viability with rucaparib, profiling panel, oncology-focused library, rucaparib conditional (AID 1508598); conditions: patient-derived ovarian cancer cells, CellTiter-Glo viability, 144 h, stronger effect = lower value
[7] = growth inhibition of DIPG glioma cells, dose response, cell-based, SU-DIPG-IV, MIPE4.0, CellTiter-Glo, qHTS (AID 1347063; cut-off not given, nearly all actives have AC50 up to about 30 µM;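 also: compound exposure lasted 48 hours before the viability readout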); conditions: SU-DIPG-IV viability, CellTiter-Glo ATP luminescence
[8] = growth inhibition of DIPG glioma cells, dose response, cell-based, SU-DIPG-XIII, MIPE5.0, CellTiter-Glo, qHTS (AID 1347064; cut-off not given, nearly all actives have AC50 up to about 23 µM;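 as to AC50: cells exposed to compound for 48 hours before the viability read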); conditions: SU-DIPG-XIII viability, CellTiter-Glo ATP luminescence
[9] = SU-DIPG-VI glioma cell viability, MIPE4.0 library, CellTiter-Glo luminescence, qHTS (AID 1347066; cut-off not given, nearly all actives have AC50 up to about 30 µM;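 also: cells exposed to compound for 48 hours before readout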); conditions: CellTiter-Glo ATP luminescence
[10] = SU-DIPG-XXV glioma cell viability, MIPE5.0 library, qHTS (AID 1347068; cut-off not given, nearly all actives have IC50 up to about 30 µM)
[11] = sensitizers of A549 cells to miR-34 induction, primary screen, imaging, A549 dox-inducible miR-34, nuclei and caspase counts (AID 1347080;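 active = compounds whose cell count with miR-34 switched on is under 0.7 times the count with it off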); conditions: A549 miR-34 inducible, Hoechst nuclei count, 48 h
[12] = survival rescue of mitochondrial mutant cells in low glucose, primary screen, MELAS cybrids, Rieske KO mouse fibroblasts, CellTiter-Glo (AID 1508586;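 active = mean z-score across replicates of 1.96 or higher in either the MELAS or the Rieske mutant cell line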;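 also: z relative to plate mean and SD of compound and empty wells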)
[13] = at 0.000305 µM, OCI-C5x cells, with rucaparib 10 µM, 100% = cells with rucaparib alone
[14] = at 0.000305 µM, OCI-C5x cells, without rucaparib
[15] = at 0.000305 µM, OCI-P5x cells, with rucaparib 20 µM, 100% = cells with rucaparib alone
[16] = at 0.000305 µM, OCI-P5x cells, without rucaparib
[17] = at 0.00122 µM, OCI-C5x cells, with rucaparib 10 µM, 100% = cells with rucaparib alone
[18] = at 0.00122 µM, OCI-C5x cells, without rucaparib
[19] = at 0.00122 µM, OCI-P5x cells, with rucaparib 20 µM, 100% = cells with rucaparib alone
[20] = at 0.00122 µM, OCI-P5x cells, without rucaparib
[21] = at 0.00488 µM, OCI-C5x cells, with rucaparib 10 µM, 100% = cells with rucaparib alone
[22] = at 0.00488 µM, OCI-C5x cells, without rucaparib
[23] = at 0.00488 µM, OCI-P5x cells, with rucaparib 20 µM, 100% = cells with rucaparib alone
[24] = at 0.00488 µM, OCI-P5x cells, without rucaparib
[25] = at 0.0195 µM, OCI-C5x cells, with rucaparib 10 µM, 100% = cells with rucaparib alone
[26] = at 0.0195 µM, OCI-C5x cells, without rucaparib
[27] = at 0.0195 µM, OCI-P5x cells, with rucaparib 20 µM, 100% = cells with rucaparib alone
[28] = at 0.0195 µM, OCI-P5x cells, without rucaparib
[29] = at 0.0781 µM, OCI-C5x cells, with rucaparib 10 µM, 100% = cells with rucaparib alone
[30] = at 0.0781 µM, OCI-C5x cells, without rucaparib
[31] = at 0.0781 µM, OCI-P5x cells, with rucaparib 20 µM, 100% = cells with rucaparib alone
[32] = at 0.0781 µM, OCI-P5x cells, without rucaparib
[33] = at 0.313 µM, OCI-C5x cells, with rucaparib 10 µM, 100% = cells with rucaparib alone
[34] = at 0.313 µM, OCI-C5x cells, without rucaparib
[35] = at 0.313 µM, OCI-P5x cells, with rucaparib 20 µM, 100% = cells with rucaparib alone
[36] = at 0.313 µM, OCI-P5x cells, without rucaparib
[37] = at 1.25 µM, OCI-C5x cells, with rucaparib 10 µM, 100% = cells with rucaparib alone
[38] = at 1.25 µM, OCI-C5x cells, without rucaparib
[39] = at 1.25 µM, OCI-P5x cells, with rucaparib 20 µM, 100% = cells with rucaparib alone
[40] = at 1.25 µM, OCI-P5x cells, without rucaparib
[41] = at 5 µM, OCI-C5x cells, with rucaparib 10 µM, 100% = cells with rucaparib alone
[42] = at 5 µM, OCI-C5x cells, without rucaparib
[43] = at 5 µM, OCI-P5x cells, with rucaparib 20 µM, 100% = cells with rucaparib alone
[44] = at 5 µM, OCI-P5x cells, without rucaparib

Cc1cnc(NC(=O)Nc2cc(Br)c(C)cc2OC[C@@H]2CNCCO2)cn1
6470: cell count [5]
3.14: SSMD [5]
active: AC50 [1] 8330 nM | AC50 [2] 1180 nM | AC50 [3] 8330 nM | AC50 [4] 20900 nM | viability [6, 15] 65.9% | viability [6, 16] 19.8% | viability [6, 17] 84.2% | viability [6, 18] 88.9% | viability [6, 19] 47.7% | viability [6, 20] 17.5% | viability [6, 31] 92.1% | viability [6, 33] 96% | viability [6, 34] 98% | viability [6, 35] 73.6% | viability [6, 36] 94.9% | viability [6, 37] 60.4% | viability [6, 38] 71.2% | viability [6, 39] 43% | viability [6, 40] 85.9% | viability [6, 41] 3.26% | viability [6, 42] 46.4% | viability [6, 43] 0.466% | viability [6, 44] 7.42%
inactive: plate-normalised HSF1 focus index [5] 1.16 | viability [6, 13] 111% | viability [6, 14] 118% | viability [6, 21] 103% | viability [6, 22] 121% | viability [6, 23] 114% | viability [6, 24] 109% | viability [6, 25] 109% | viability [6, 26] 113% | viability [6, 27] 107% | viability [6, 28] 104% | viability [6, 29] 102% | viability [6, 30] 117% | viability [6, 32] 105%

COc1ccc(-c2ccc3c(N4CCOCC4)nc(N4C[C@@H](C)O[C@@H](C)C4)nc3n2)cc1CO
-1.75: SSMD [5]
6570: cell count [5]
active: AC50 [1] 3720 nM | AC50 [7] 332 nM | AC50 [8] 4170 nM | AC50 [3] 1050 nM | AC50 [4] 1050 nM | viability [6, 35] 95.5% | viability [6, 39] 78.8% | viability [6, 40] 91.3% | viability [6, 43] 48% | viability [6, 44] 99.4%
inactive: outcome [9] | plate-normalised HSF1 focus index [5] 0.909 | viability [6, 13] 118% | viability [6, 14] 122% | viability [6, 15] 105% | viability [6, 16] 112% | viability [6, 17] 113% | viability [6, 18] 119% | viability [6, 19] 109% | viability [6, 20] 108% | viability [6, 21] 112% | viability [6, 22] 120% | viability [6, 23] 104% | viability [6, 24] 107% | viability [6, 25] 120% | viability [6, 26] 117% | viability [6, 27] 103% | viability [6, 28] 104% | viability [6, 29] 122% | viability [6, 30] 125% | viability [6, 31] 100% | viability [6, 32] 109% | viability [6, 33] 121% | viability [6, 34] 127% | viability [6, 36] 106% | viability [6, 37] 120% | viability [6, 38] 124% | viability [6, 41] 133% | viability [6, 42] 106%

COc1cc(C(C)C)c(Oc2cnc(NC(CO)CO)nc2N)cc1I
inactive: outcome [1] | outcome [8] | outcome [3] | outcome [9] | outcome [4] | outcome [10]
active: AC50 [7] 14800 nM

Cc1c[nH]c2ncnc(N3CCC(CN)(C(=O)Nc4cccc(OC(=O)N(C)C)c4)CC3)c12
active: AC50 [8] 11800 nM | AC50 [3] 16600 nM
inactive: outcome [1]

CC1(C)OCCn2c1nc1c(N3CCOCC3)nc(-c3cnc(N)nc3)nc12
active: AC50 [1] 3720 nM | AC50 [8] 1860 nM | AC50 [3] 1480 nM | AC50 [4] 1320 nM

CC[C@@H](C)Nc1cc(C(=O)NC2CC3CCC(C2)N3c2ccc(C(=O)C3CC3)cn2)c(C)cc1C(N)=O (stereo not given in full)
active: AC50 [1] 148 nM | AC50 [8] 209 nM | AC50 [3] 186 nM | AC50 [4] 209 nM

Cc1ccc2c(=O)c3cccc(CC(=O)O)c3oc2c1C
1.03: fold change ([11]; measured here: relative caspase fold change +Dox/-Dox)
active: viability [6, 13] 94.7% | viability [6, 15] 97% | viability [6, 16] 97.7% | viability [6, 35] 68.4% | viability [6, 36] 19.4%
inactive: outcome [1] | outcome [8] | outcome [3] | outcome [9] | outcome [4] | outcome [10] | fold change ([11]; stronger effect = lower value, cell number ratio, induced over uninduced) 0.947 | z-score ([12]; MELAS cybrid survival, CellTiter-Glo 48 h, stronger effect = higher value) -0.329 | viability [6, 14] 116% | viability [6, 17] 105% | viability [6, 18] 110% | viability [6, 19] 102% | viability [6, 20] 101% | viability [6, 21] 108% | viability [6, 22] 116% | viability [6, 23] 105% | viability [6, 24] 103% | viability [6, 25] 113% | viability [6, 26] 116% | viability [6, 27] 107% | viability [6, 28] 111% | viability [6, 29] 115% | viability [6, 30] 114% | viability [6, 31] 110% | viability [6, 32] 113% | viability [6, 33] 116% | viability [6, 34] 115% | viability [6, 37] 118% | viability [6, 38] 127% | viability [6, 39] 104% | viability [6, 40] 112% | viability [6, 41] 103% | viability [6, 42] 123% | viability [6, 43] 104% | viability [6, 44] 122%
6780: cell count ([11]; measured here: total cells with miR-34 induction, stronger effect = lower value)
7150: cell count ([11]; measured here: total cells without miR-34 induction)
0.338: z-score ([12]; Rieske KO mouse fibroblast survival, CellTiter-Glo 72 h)

O=C(NO)c1cnc(N2C[C@H]3C[C@@H]2CN3c2cc(C(F)(F)F)ccn2)nc1
active: AC50 [1] 2630 nM | AC50 [8] 1180 nM | AC50 [3] 742 nM | AC50 [4] 1480 nM

CCO[C@@H]1OC(=O)C[C@@H]1NC(=O)[C@@H]1CCCN1C(=O)[C@@H](NC(=O)c1ccc(N)c(Cl)c1)C(C)(C)C
inactive: outcome [8] | outcome [3] | outcome [9] | outcome [4] | outcome [10]
active: AC50 [1] 23500 nM

C[C@H]1Oc2cc(cnc2N)-c2c(nn(C)c2C#N)CN(C)C(=O)c2ccc(F)cc21
active: AC50 [1] 14800 nM | AC50 [8] 10500 nM | AC50 [3] 9340 nM
